Our source for the Potency values is PubChem BioAssay (NCATS).

Assay [1] can be described thus: Immunotoxin (HA22) sensitization/mitigation study. Vehicle arm (PBS) (AID 1159510).
The nature of assay [2]: Immunotoxin (SS1P) sensitization/mitigation study. Vehicle arm (DMEM) (AID 1159513).

The source made the active and inactive calls. No rule for the calls is given here.
Potency is read from the fitted curve at half-maximal effect.

For the compound `COc1cccc2c1CCCC2CCCN1CCN(C2CCCCC2)CC1` (stereo unspecified), the Potency was 16.6 µM (active) in assay [1] and 7.43 µM (active) in assay [2].
On the same counts, the results for `CCC1(Cc2ccc(N)cc2)CCC(=O)NC1=O` (stereo unspecified) are “inactive” and “inactive”.
On the same counts, the results for `CC(C)Oc1cc(Nc2nc(N[C@@H](C)c3ccc(F)cn3)ncc2Cl)[nH]n1` are 20.9 µM (active) and 20.9 µM (active).
Regarding `CC(C)(C(=O)NCC(F)(F)C(F)(F)F)C(=O)N[C@@H]1C(=O)Nc2ccccc2-c2ccccc21`, the Potency result in assay [1] and in assay [2] was “inactive” each time.
In the case of `COc1cccc2nc(-c3cccs3)nc(NN3C(=O)C=C(C)C3=O)c12`, the values for the Potency in assay [1] and in assay [2] were 0.0166 µM (active) and 5.9 µM (active), respectively.
On to `CCNC(=O)c1noc(-c2cc(C(C)C)c(O)cc2O)c1-c1ccc(CN2CCOCC2)cc1`, for which the Potency in assay [1] was 0.0015 µM (active); in assay [2], 0.0021 µM (active).
On the same counts, the results for `COc1cc2c(cc1O)CC[C@@H]1[C@@H]2CC[C@]2(C)[C@@H](O)CC[C@@H]12` are 0.418 µM (active) and 0.833 µM (active).
On the same counts, the results for `CC1(C)SCCN(S(=O)(=O)c2ccc(OCC#CCO)cc2)[C@@H]1C(=O)NO` are “inactive” and “inactive”.
With `Cn1cc(-c2ccc3nnc(C(F)(F)c4ccc5ncccc5c4)n3n2)cn1`, the Potency entry in assay [1] and in assay [2] was “inactive” in each case.
With `CCc1cc(-c2n[nH]c(C)c2-c2ccc3c(c2)OCCO3)c(O)cc1O`, the Potency in assay [1] was 16.6 µM (active); in assay [2], 2.64 µM (active).
As for `COc1c(Cl)cc2c([nH]c3cnccc32)c1NC(=O)c1cccnc1C`, the Potency entry in assay [1] and in assay [2] was “inactive” throughout.
On to `Cc1ccc(NC(=O)c2cccc(C(C)(C)C#N)c2)cc1Nc1ccc2ncn(C)c(=O)c2c1`, for which the Potency is 23.5 µM (active) in assay [1] and 20.9 µM (active) in assay [2].
With `O=C(C1CC1)N1CC[C@@H](Cn2c(-c3ccc(-c4ccc5occc5c4)cc3)nc3cnccc32)C1`, the Potency in assay [1] is 20.9 µM (active); in assay [2] it was 16.6 µM (active).
